Screening data deposited in PubChem by National Center for Advancing Translational Sciences (NCATS).
D1 PAM = Potentiators of Human D1 Dopamine Receptor: qHTS; D(1A) dopamine receptor (Homo sapiens), P21728; HEK293 TREx D1 cells, calcium flux, dopamine EC20 potentiation; potentiation, % at 10 µM; 0.036% of 360,000 active; AID 504651, 2011; in the data active means potentiation above about 30%; further: 0% is about no effect
DRD3 agonist = qHTS of D3 Dopamine Receptor Agonist: qHTS; max activation, %; D3R DiscoveRx beta-arrestin cells, luminescence, 90 min; D(3) dopamine receptor (Homo sapiens), P35462; 0.58% of 410,000 active; in the data active means max activation above about 30%; further: 0% is about no effect
Target sequence (P35462 whole entry, looked up): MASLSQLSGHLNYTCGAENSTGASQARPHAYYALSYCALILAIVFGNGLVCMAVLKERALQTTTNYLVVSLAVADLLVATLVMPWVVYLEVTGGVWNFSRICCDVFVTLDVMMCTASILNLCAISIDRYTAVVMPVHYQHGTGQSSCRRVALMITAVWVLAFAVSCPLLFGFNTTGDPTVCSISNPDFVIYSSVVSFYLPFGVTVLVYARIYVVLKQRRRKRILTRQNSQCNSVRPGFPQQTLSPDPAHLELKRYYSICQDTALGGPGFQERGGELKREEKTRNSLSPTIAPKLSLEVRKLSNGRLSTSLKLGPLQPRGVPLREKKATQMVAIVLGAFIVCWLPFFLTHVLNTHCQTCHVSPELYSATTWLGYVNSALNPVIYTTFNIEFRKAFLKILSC
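Cells at 1500/well, incubated overnight, then treated with pinned compounds (dopamine as control) for 90 min at 37 degrees C. DiscoveRx reagent added for 30 - 60 minutes at room temperature; luminescence read.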
D3 antag = qHTS of D3 Dopamine Receptor Antagonist: qHTS; D(3) dopamine receptor (Homo sapiens), P35462; D3R cells, DiscoveRx beta-arrestin luminescence, antagonist mode; active compounds read low; 2.5% of 360,000 active; max response, negative = inhibition, %; in the data active means max response below about -50%; inconclusive means no clear call, values can overlap the other calls; further: on the % scale 0 is the no-effect control and ±100 the full control effect
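Cells expressing the human receptor were seeded at 1500 cells/well, incubated overnight at 37 degrees C in 5% CO2, then exposed to library compounds with dopamine controls for 90 minutes at 37 degrees C before luminescent detection.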
D1 ag = Allosteric Agonists of the Human D1 Dopamine Receptor: qHTS; 1% of 360,000 active; D(1A) dopamine receptor (Homo sapiens), P21728; activation, % at 2 µM; HEK293 T-REx D1 cells, calcium flux, agonist mode; in the data active means activation above about 30%; further: 0% is about no effect
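Tetracycline-induced HEK293 TREx D1 cells, force-coupled to calcium signalling, were dye-loaded with a no-wash calcium kit. Compound was pin-added after a 10 s baseline. Fluorescence was read kinetically at 1 cycle/s for 180 s, with calcium rises flagged as agonism.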
D1 antag = Antagonist of Human D 1 Dopamine Receptor: qHTS | D(1A) dopamine receptor (Homo sapiens), P21728 | 3.2% of 360,000 active | activity change, negative = inhibition, % at 10 µM | HEK293 TREx D1 cells, calcium flux, dopamine EC80; active compounds read low; in the data active means activity change below about -30%; further: on the % scale 0 is the no-effect control and ±100 the full control effect
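Tetracycline-induced HEK293 T-REx cells with force-coupled D1 receptor were loaded with a no-wash calcium dye. Compound was added after a 10 s baseline and read kinetically for 180 s; EC80 dopamine was then added and calcium flux followed another 180 s.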
* hit, by the source's call. Hits are enriched below; roughly 6% of the tested compounds scored in any of these assays.

Results for Cc1cccc(OCCCCn2nnc3sc4c(c3c2=O)CCC(C)C4)c1 (stereo unspecified) ?
D1 PAM: 0; DRD3 agonist: 9; D1 ag: -1; D1 antag: -2

How did Clc1ccc(N2CCN(Cc3ccco3)CC2)cc1 do in these assays?
D1 PAM: -8; DRD3 agonist: -9; D3 antag: inconclusive; D1 ag: 1; D1 antag: -2

Results for O=C(CNC(=O)Cn1ccc2ccccc2c1=O)NCCCN1CCN(c2cccc(Cl)c2)CC1 ?
D1 PAM: -11; DRD3 agonist: -1; D3 antag: -75*; D1 ag: -1; D1 antag: -37*

How did CN(C)c1ccc(/C=C2\Oc3ccc(C#Cc4cccc(N)c4)cc3C2=O)cc1 do in these assays?
DRD3 agonist: 56*; D3 antag: 44

Results for CCOc1ccc(CN2CCN(Cc3cccc4c3OCO4)CC2CCO)cc1 (stereo unspecified) ?
D1 PAM: -5; DRD3 agonist: -19; D3 antag: -61*; D1 ag: 3; D1 antag: 3

How did COc1ccccc1NC(=O)NCCN1CCCCC1 do in these assays?
D1 PAM: 9; DRD3 agonist: -14; D3 antag: -11; D1 ag: 4; D1 antag: -2

How did O=C(CCSCc1ccccc1Cl)N1CCN(c2ccc(F)cc2)CC1 do in these assays?
D1 PAM: -1; DRD3 agonist: 2; D1 ag: 1; D1 antag: 2

Results for Cc1ccccc1OCCC(=O)OCC(=O)N(C)c1c(N)n(Cc2ccccc2)c(=O)[nH]c1=O ?
D1 PAM: 1; DRD3 agonist: -4; D3 antag: -14; D1 ag: 2; D1 antag: 3

Results for CCCCNc1c(-c2cccc(SC(C)CC)c2)nc2ccc(Cl)cn12 (stereo unspecified) ?
DRD3 agonist: 3; D3 antag: 62

How did Cc1ccccc1CN1CCN(S(C)(=O)=O)CC1 do in these assays?
D1 PAM: 0; DRD3 agonist: -2; D3 antag: inconclusive; D1 ag: 0; D1 antag: -4

Results for O=c1cc(CN2CCN(Cc3ccc(F)cc3)C(CCO)C2)[nH]c2ccccc12 (stereo unspecified) ?
D1 PAM: -5; DRD3 agonist: -24; D3 antag: -58*; D1 ag: 1; D1 antag: -5

Results for COC(=O)c1c(C)sc(-c2c(-c3ccc(F)cc3)[nH]c3[nH]c(=O)[nH]c(=O)c23)c1O ?
D1 PAM: 2; DRD3 agonist: 4; D1 ag: 131*; D1 antag: 1

What do the screens show for `S=C(Nc1ccccc1)Nc1ccc(OCc2ccc(Cl)cc2Cl)cc1`?
D1 PAM: 1; DRD3 agonist: -1; D3 antag: -4; D1 ag: 1; D1 antag: 3

How did O=[N+]([O-])c1cccc(/C=N\N2CCN(Cc3ccccc3Cl)CC2)c1 do in these assays?
D1 PAM: -4; DRD3 agonist: -1; D3 antag: -78*; D1 ag: 4; D1 antag: 5

How did Cc1ccccc1NC(=O)CCSc1nnnn1-c1ccccc1 do in these assays?
D1 PAM: -2; DRD3 agonist: 31*; D3 antag: -23; D1 ag: 2; D1 antag: 29

What do the screens show for `C(#Cc1ccccc1)CN1CCN(c2ccccn2)CC1`?
D1 PAM: -7; DRD3 agonist: -1; D3 antag: inconclusive; D1 ag: 2; D1 antag: 5

What do the screens show for `Cc1n[nH]c(=S)n(NC(=O)CC(=O)Nn2c(=S)[nH]nc(C)c2=O)c1=O`?
D1 PAM: -4; DRD3 agonist: -26; D3 antag: -86*; D1 ag: 3; D1 antag: 4

How did COc1cccc2c1-c1c(C(=O)O)cccc1C2=O do in these assays?
D1 PAM: -6; DRD3 agonist: 2; D3 antag: 7; D1 ag: 2; D1 antag: 0

Results for CN(CC(=O)Nc1ccc(F)cc1F)S(=O)(=O)c1ccc(C(=O)N2CCOCC2)s1 ?
D1 PAM: 1; DRD3 agonist: -5; D1 ag: 1; D1 antag: 5

Results for Cc1cccc(NC(=O)Cn2nnc(C(=O)Nc3ccccc3Br)c2N)c1C ?
D1 PAM: -5; DRD3 agonist: -8; D1 ag: 7; D1 antag: -3

Results for O=C(OCc1ccccc1)N1C=CC2CC1c1c(Cl)cccc12 (stereo unspecified) ?
DRD3 agonist: -44; D3 antag: -4

How did CCC(C)c1ccc(OCCCCN2CCOCC2)cc1 (stereo unspecified) do in these assays?
D1 PAM: -3; DRD3 agonist: -6; D3 antag: -65*; D1 ag: 5; D1 antag: -3

Results for COc1ccc(Nc2c3ccccc3nc3ccccc23)cc1 ?
D1 PAM: -8; DRD3 agonist: -8; D3 antag: -26; D1 ag: 19; D1 antag: -95*

Results for CCOc1ccc(S(=O)(=O)Nc2cccc(C(=O)N(C)Cc3cccc(OC)c3OC)c2)cc1 ?
D1 PAM: -6; DRD3 agonist: -4; D3 antag: -5; D1 ag: 7; D1 antag: -32*

How did Cc1ccccc1-n1nnnc1SCC(=O)Nc1ccc(N2CCN(C)CC2)cc1 do in these assays?
D1 PAM: -13; DRD3 agonist: -11; D3 antag: 8; D1 ag: 14; D1 antag: -77*

How did COc1ccc(NC(=O)CCN2CCN(c3ccccc3F)CC2)c(OC)c1 do in these assays?
D1 PAM: -26; DRD3 agonist: 29; D3 antag: -15; D1 ag: 1; D1 antag: -36*

Results for CCn1c(=O)c(-[n+]2ccccc2)c(O)c2ccccc21 ?
D1 PAM: 2; DRD3 agonist: 1; D3 antag: -26; D1 ag: 2; D1 antag: -35*

How did Oc1cccc(Nc2c3ccccc3nc3ccccc23)c1 do in these assays?
D1 PAM: -9; DRD3 agonist: 0; D3 antag: -27; D1 ag: 8; D1 antag: -24
